Measured values reported in PubChem BioAssay AID2685 (National Center for Advancing Translational Sciences (NCATS), 2010).
The campaign covered roughly 320,000 compounds. About 2,100 (0.66%) were called active. Inconclusive results (about 53%) are left out. Calls follow the shape of the dose curve; as a rule, active = well fitted inhibition curve with a large enough effect in the signal ratio, with a control signal flat (not every such curve was filed as active); inconclusive = small, poorly fitted or top-dose-only effect, or effect the other way, or a change in a side signal; inactive = flat fitted curve, though single readings scatter; the % refers to the signal ratio. The sample as a whole holds a higher share of actives than the screen did.

Assay: qHTS Assay for Lipid Storage Modulators in Drosophila S3 Cells;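 as to cell number change: cells counted by Cell Tracker Red CMTPX staining in the red channel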
Details: BODIPY lipid droplet fluorescence, 18-24 h, cells fed with added oleic acid; cell number change: measured here: cell count max response; series mostly up to 46.1 µM
Procedure, shortened: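 Laser-scanning cytometry quantifies lipid droplet accumulation (500–530 nm total intensity; droplet/cell object ratio) in oleic acid-fed (400 uM added) Drosophila S3 cells treated with a concentration series. 20 uM Triacsin C defined 100% inhibition.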
Potency is read from the fitted curve at half-maximal effect.

Row | SMILES | Potency | cell number change [%]
1 | Oc1ccccc1C1=NN(c2ccccc2)C(c2ccccc2)C1 (configuration not stated) | 1.64 µM (active) | 0.901
2 | Cc1ccc2cc(C(c3nnnn3C3CCCC3)N(Cc3ccccc3)Cc3ccco3)c(=O)[nH]c2c1 (configuration not stated) | inactive | -7.33
3 | Cc1ccc(S(=O)(=O)Nc2cc(C(C)C)c(O)cc2C)cc1 | inactive | -20
4 | Cc1ccc(C(=O)NCc2ccco2)cc1S(=O)(=O)N1CCOCC1 | inactive | -14.2
5 | CC1CC(C)CN(CCCNC(=O)c2ccc(N3CCCC3=O)cc2)C1 (configuration not stated) | inactive | -12.7
6 | Cc1ccc(N(Cc2ccccc2)C(=O)c2cccc(S(=O)(=O)N3CCN(C)CC3)c2)cc1 | inactive | -1.81
7 | CC1(C)Cc2c(c(=S)nc(-c3ccccc3)n2CCO)CO1 | 0.259 µM (active) | -12.1
8 | O=C(Nc1ccc(Cl)cc1N1CCOCC1)C1CC1 | inactive | -0.587
9 | CCOc1ccc(C(=O)OCC(=O)N2CC(C)OC(C)C2)cc1OCC (configuration not stated) | inactive | -6.35
10 | O=C(/C=C/c1cccc([N+](=O)[O-])c1)N1CCOCC1 | inactive | –
11 | OCCNc1ncnc2c1sc1nc(N3CCOCC3)c3c(c12)CCC3 | inactive | 0.136
12 | CC[n+]1c(/C=C/C=C/N(C(C)=O)c2ccccc2)sc2ccccc21 | inactive | 10.1
13 | CCN(Cc1ccccc1)Cc1cccc([N+](=O)[O-])c1 | inactive | –
14 | CCc1c(C)sc(NC(=S)N2CCN(C(=O)C3CCCO3)CC2)c1C(=O)OC (configuration not stated) | inactive | –
15 | O=C(COC(=O)c1ccc(S(=O)(=O)NCc2ccco2)cc1)NCC1CCCCC1 | 25.9 µM (active) | -12.1
16 | Cc1cc(OC(C)C(=O)NCC2CCC(C(=O)O)CC2)c2c(C)cc(=O)oc2c1 (configuration not stated) | inactive | -0.291
17 | CCOc1ccc(N(CC(=O)Nc2ccc(C)cc2)S(=O)(=O)c2c(C)[nH]c(=O)[nH]c2=O)cc1 | inactive | -18.6
18 | Cc1cc(C)nc(CCNC(=O)C2CCC(=O)N(Cc3ccccc3F)C2)n1 (configuration not stated) | inactive | 14.5
19 | O=C1OCCC1Sc1nnc(-c2ccc3c(c2)OCO3)o1 (configuration not stated) | inactive | 15.3
20 | COc1cc(/C=C2\C(=N)N3N=C(S(C)(=O)=O)SC3=NC2=O)ccc1OS(=O)(=O)c1ccccc1 | inactive | -27

Row | SMILES | Potency | cell number change [%]
21 | COc1cccc(NC(=O)C(C)Sc2nnc(C3CC3)n2C2CC2)c1 (configuration not stated) | inactive | -1.32
22 | COc1ccc(S(=O)(=O)N(C)CC(=O)N2CCC(C(N)=O)CC2)cc1 | 14.6 µM (active) | -9.84
23 | CCCCCCCNC(=O)C1(CC2CC(c3cccc(Br)c3)=NO2)CCN(C(=O)c2cc(OCC)c(OCC)c(OCC)c2)CC1 (configuration not stated) | inactive | -10.9
24 | O=C(Cn1c(C(F)(F)F)nc2ccccc21)N=Nc1c(O)[nH]c2ccc(Br)cc12 | inactive | –
25 | COc1ccccc1CN1CCN(C(CC(C)C)c2nnnn2Cc2cccs2)CC1 (configuration not stated) | inactive | –
26 | Cc1[nH]n(-c2ccccc2)c(=O)c1N=Nc1ccc(C(N)=O)cc1 | inactive | 15.5
27 | COc1ccc(N2CCN(C(=O)CSc3ccc(C)cc3)CC2)cc1 | inactive | 6.76
28 | Cc1ccc(S(=O)(=O)N2CCCCC2CCNC(=O)C(=O)NC2CCCC2)cc1 (configuration not stated) | 0.184 µM (active) | -16.3
29 | CCOc1ncccc1C(=O)N(CC)CC(=O)NCc1ccc(F)cc1 | 3.66 µM (active) | 4.96
30 | CC/C(O)=C(/C#N)c1nnc2n1CCCCC2 | inactive | 8.5
31 | Nc1nc(SCC(=O)Nc2cccnc2Cl)n[nH]1 | inactive | –
32 | O=C(CN1CCN(S(=O)(=O)c2ccccc2)CC1)Nc1ccnn1C1CCCC1 | inactive | -2.45
33 | COc1ccc(N2C(=O)Cc3ccccc3C2=O)cc1 | inactive | 10.9
34 | COCCCn1c(C(=O)N2CCOCC2)cc2c(=O)n3ccccc3nc21 | inactive | 17.7
35 | COc1ccc2[nH]c(C(=O)O)c(CCN3C(=O)c4ccc(C(=O)O)cc4C3=O)c2c1 | inactive | –
36 | Cc1nc2oc3ccc(F)cc3c(=O)c2cc1C(=O)O | inactive | 9.45
37 | CCOc1ccc(NC(N)=O)cc1 | inactive | 1.62
38 | CCC(=O)NC(=S)Nc1ccc(NC(=O)c2ccc([N+](=O)[O-])cc2Cl)cc1 | inactive | -6.05
39 | O=C(Nc1cccc(NC(=O)c2ccccc2Cl)c1)c1ccc([N+](=O)[O-])o1 | inactive | –
40 | CCCNc1nc(C)cc(-c2cc(C(=O)NCc3ccccc3)on2)n1 | inactive | 1.8

Row | SMILES | Potency | cell number change [%]
41 | CCOCCCNC(=O)c1oc2ccc(S(=O)(=O)N3CCOCC3)cc2c1C | 18.4 µM (active) | –
42 | Cc1ccc(S(=O)(=O)N2CCCCC2)cc1C(=O)N1CCN(c2ccccn2)CC1 | inactive | –
43 | COc1ccc(N2CCN(CC(O)COc3cc(C)ccc3C)CC2)cc1 (configuration not stated) | inactive | -17
44 | CCc1cc(=O)oc2cc(OCC(=O)NCCCN3CCCC3=O)ccc12 | inactive | 3.54
45 | O=C(CCS(=O)(=O)c1ccccc1)Nc1ncc([N+](=O)[O-])s1 | 4.61 µM (active) | -3.6
46 | COc1ccc(CNC(=O)CN2C(=O)NC(C)(c3cccc4ccccc34)C2=O)cc1OC (configuration not stated) | 18.4 µM (active) | -4.84
47 | COc1ccc2c(c1OC)C(=O)N1C2SC[C@H]1C(=O)NC1CC1 (some centres not stated) | inactive | -0.291
48 | COc1ccc(NC(=O)C2=CC(c3ccc(C)cc3)=NS(=O)(=O)N2C)cc1OC | inactive | -8.07
49 | COc1cccc(-c2cc(C(=O)N/N=C/c3ccco3)c3ccccc3n2)c1 | inactive | –
50 | COc1ccc(NC(C)=O)cc1S(=O)(=O)NC(Cc1ccccc1)C(=O)O (configuration not stated) | inactive | -4.53
51 | CCCCNc1c(-c2ccc(-c3cccc(Cl)c3)cc2)nc2ccccn12 | 23.1 µM (active) | 5.08
52 | O=C(Nc1nnc(-c2ccccc2)s1)c1cccc(S(=O)(=O)N2CCOCC2)c1 | inactive | -9.5
53 | COc1ccc2c(COC(=O)CNS(=O)(=O)c3ccc(C)c(C)c3)cc(=O)oc2c1 | inactive | –
54 | CC(=O)C1=C(O)C(=O)N(c2ccc(S(N)(=O)=O)cc2)C1c1cccc([N+](=O)[O-])c1 (configuration not stated) | inactive | 5.32
55 | COCCn1c(=O)[nH]c2cc(C(=O)NC(C)C)ccc2c1=O | inactive | 2.66
56 | Cc1cc(C(=O)NCc2ccccc2)no1 | inactive | –
57 | COc1ccc(C2CC(c3ccc4ccccc4c3OC(C)=O)=NN2C(=O)/C=C/c2ccccc2)cc1 (configuration not stated) | 6.51 µM (active) | -4.95
58 | Cc1cc(-c2csc(N)n2)c(C)n1CCc1ccccc1 | inactive | -18.9
59 | Cc1cc(/C=C2\SC(=O)N(CC(=O)Nc3ccccc3F)C2=O)c(C)n1C | inactive | 1.47
60 | C=CCSc1nsc(NC(=O)Nc2ccc(F)cc2)n1 | 5.17 µM (active) | -16.2
